Among the data in PubChem BioAssay AID489042 (NMMLSC, 2010) are inhibition score values, retold here.

Structures are written as SMILES. A number with no mark means an inactive call. Active and inactive are the calls of the source. No stated cut-off is given here; in the data, active means inhibition score above about 11; inactive means the rest.

The nature of the experiment: S. cerevisiae short- and long-term growth effects – BY4741, OD595, 24 h, dose response (AID 489042). Particulars: hits give high values.

Regarding `CNC(=O)c1cccc2nc3ccccc3nc12`, the inhibition score is 21 (active). The value for `FC(F)(F)c1nc2cc3nc4ccccc4[nH]c3cc2n1` was 0; that for `C[C@@]12C(=O)OC(=O)[C@]1(C)C1CCC2O1` was 21 (active). The value for `CCN(CC)c1ccc2nc3ccc(N)cc3[n+](-c3ccccc3)c2c1` was 0; that for `O=C1c2c(O)ccc(O)c2C(=O)c2c(NCCNCCO)ccc(NCCNCCO)c21` was 0; that for `COc1ccc2nc3cccc(OC)c3nc2c1` was 10. For `Cc1ccc(-c2nn(C(C)(C)C)c3ncnc(N)c23)cc1`, the inhibition score is 21 (active).

For the compound `COc1ccc2nc3ccccc3[n+]([O-])c2c1`, the inhibition score is 0. For `CC(C)OC(=O)c1ccc2nc3ccccc3nc2c1` the value was 10; for `CCC(=Nc1ccccc1O)C1=C(O)CC(c2ccccc2)CC1=O` (centres undefined), 10.

Consider `Cc1ccccc1NC(=O)c1cccc2nc3ccccc3nc12`, for which the inhibition score was 0. In the case of `COc1ccc2c(c1)c1nnc(SC)nc1n2C`, the inhibition score is 21 (active).

Regarding `Cc1cc(C)c2[nH]c3nc(SCC(=O)O)nnc3c2c1`, the inhibition score was 0.

Consider `c1ccc2nc3ccccc3nc2c1`, for which the inhibition score was 21 (active).

Regarding `CCn1c2ccccc2c2n[nH]c(=S)nc21`, the inhibition score is 0. Regarding `C#CCSc1nnc(-c2ccc([N+](=O)[O-])cc2)o1`, the inhibition score was 0.

As for `CSc1nnc(-c2ccc([N+](=O)[O-])cc2)o1`, the inhibition score was 0. The value for `N#CCc1nn(-c2ccccc2)c2ncnc(N)c12` was 0. Consider `Cc1cccc2nc3ccccc3nc12`, for which the inhibition score was 10. For the compound `COC(=O)c1cccc2nc3c(C(C)O)cccc3nc12` (centres undefined), the inhibition score was 0. The value for `NC(=O)CSc1nnc(-c2ccc([N+](=O)[O-])cc2)o1` was 0; that for `O=C(Nc1ccc2nc3ccccc3nc2c1)c1ccccc1` was 21 (active); that for `Cc1cc(C)cc(NC(=O)CN2CCN(c3ccccn3)CC2)c1` was 0. For `CCc1nc(NC(C)(C)C)c2cnn(-c3ccccc3)c2n1` the value was 0; for `c1ccc2[nH]c3cc4ncnc4cc3nc2c1`, 0; for `CC(C)(C)Nc1ncnc2c1cnn2-c1ccccc1`, 10.

For `C/C(=N\Nc1ncnc2sc(C)c(C)c12)c1ccccn1`, the inhibition score was 21 (active). For `COc1ccc2nc3ccccc3nc2c1N` the value was 10. On to `[O-][n+]1c2ccccc2[n+]([O-])c2cc(O)ccc21`, for which the inhibition score was 10.
